# Assay results as given in PubChem BioAssay (EPA / NIEHS).
# Where “and” joins values, the source holds several entries; their conditions need not be identical. Identical values can stand only once. Where a structure was tested more than once in an assay, its records may differ in their call. Calls of active or inactive are those of the source. Rule for the calls: active = hit-call score of the fitted dose curve at least 0.9, where 1 is the maximum; inactive = score below 0.9.
# Legend:
# [1] = read-out: Collagen III, COL3A1 (gene 1281); assay: BSK_MyoF_CollagenIII: BioMAP Diversity Plus: MyoF Assay for Collagen III Biomarker Activity (AID 2284239); conditions: primary human lung fibroblasts
# How it was run: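 Compounds are added to primary human lung fibroblasts and left for 24 hours. Collagen III is then quantified by ELISA. Analysis takes DMSO as baseline and fits increases in signal.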
# [2] = read-out: Actin alpha 1 (ACTA1), ACTA1 (gene 58); assay: BSK_MyoF_ACTA1: BioMAP Diversity Plus: MyoF Assay for Actin alpha 1 (ACTA1) Biomarker Activity (AID 2284244); conditions: primary human lung fibroblasts
# How it was run: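 Lung fibroblasts, human primary, 24 h compound exposure → a-SMA ELISA. Positive-direction fit vs DMSO control.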
# [3] = read-out: Interleukin 2 (IL2), IL2 (gene 3558); assay: BSK_BT_xIL2: BioMAP Diversity Plus: BT Assay for Interleukin 2 (IL2) Biomarker Activity (AID 2284245); conditions: primary human B cells with PBMC
# How it was run: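 B cell + PBMC co-culture (human primary), compound added, 24 h incubation; secreted IL-2 measured multiplexed on Luminex xMAP; gain-of-signal fit vs DMSO.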
# [4] = read-out: Basic fibroblast growth factor (bFGF), FGF2 (gene 2247); assay: BSK_MyoF_bFGF: BioMAP Diversity Plus: MyoF Assay for Basic fibroblast growth factor (bFGF) Biomarker Activity (AID 2284246); conditions: primary human lung fibroblasts
# How it was run: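 ELISA-measured bFGF level serves as the read-out, taken 24 h after chemical dosing of human lung fibroblasts. Values represent signal gain over the DMSO negative control.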
# [5] = read-out: Collagen IV, COL4A1 (gene 1282); assay: BSK_MyoF_CollagenIV: BioMAP Diversity Plus: MyoF Assay for Collagen IV Biomarker Activity (AID 2284247); conditions: primary human lung fibroblasts
# How it was run: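 Steps: dose human lung fibroblasts; culture 24 h; quantify Collagen IV by ELISA; fit increase versus DMSO control. Parallel SRB total-protein staining (0.1% SRB after 10% TCA fixation, 560 nm) tracks overt cytotoxicity.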
# [6] = read-out: Plasminogen activator inhibitor-1 (PAI1), SERPINE1 (gene 5054); assay: BSK_MyoF_PAI1: BioMAP Diversity Plus: MyoF Assay for Plasminogen activator inhibitor-1 (PAI1) Biomarker Activity (AID 2284256); conditions: primary human lung fibroblasts;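 for outcome: PAI-1 protein level measured by ELISA in fibroblast cultures; PAI-1 read 24 h after compound addition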
# How it was run: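 Activity reflects increased PAI-1, determined by ELISA and compared with DMSO, in human lung fibroblasts treated for 24 h.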
# [7] = read-out: Interleukin 17F (IL17F), IL17F (gene 112744); assay: BSK_BT_xIL17F: BioMAP Diversity Plus: BT Assay for Interleukin 17F (IL17F) Biomarker Activity (AID 2284243); conditions: primary human B cells with PBMC
# How it was run: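 Measures secreted IL-17F from a human B cell plus PBMC co-culture at 24 h post-dose by Luminex xMAP, with DMSO defining baseline activity.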
# [8] = read-out: Monokine induced gamma interferon (MIG), CXCL9 (gene 4283); assay: BSK_KF3CT_MIG: BioMAP Diversity Plus: KF3CT Assay for Monokine induced gamma interferon (MIG) Biomarker Activity (AID 2284248); conditions: primary human keratinocytes with fibroblasts
# How it was run: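 The assay uses a co-culture of human keratinocytes and foreskin fibroblasts. Measurement occurs 24 hours after dosing, with MIG detected by ELISA and the DMSO control as baseline.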
# [9] = read-out: Vascular cell adhesion molecule 1 (VCAM1), VCAM1 (gene 7412); assay: BSK_BF4T_VCAM1: BioMAP Diversity Plus: BF4T Assay for Vascular cell adhesion molecule 1 (VCAM1) Biomarker Activity (AID 2284249); conditions: primary human bronchial epithelial cells with fibroblasts
# How it was run: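 Human bronchial epithelial cell and dermal fibroblast co-culture exposed 24 h. VCAM-1 measured by ELISA; parallel SRB total-protein staining for cytotoxicity. Fitted in positive direction relative to DMSO.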
# [10] = read-out: Collagen I, COL1A1 (gene 1277); assay: BSK_hDFCGF_CollagenI: BioMAP Diversity Plus: hDFCGF Assay for Collagen I Biomarker Activity (AID 2284250); conditions: primary human foreskin fibroblasts
# How it was run: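 Human skin primary fibroblasts dosed with test chemical, harvested at 24 h, Collagen I quantified by ELISA; parallel SRB staining (0.1% SRB after 10% TCA fixation, 560 nm) tracked cytotoxicity.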
# [11] = read-out: Interferon-inducible T-cell alpha chemoattractant (ITAC), CXCL11 (gene 6373); assay: BSK_hDFCGF_ITAC: BioMAP Diversity Plus: hDFCGF Assay for Interferon-inducible T-cell alpha chemoattractant (ITAC) Biomarker Activity (AID 2284251); conditions: primary human foreskin fibroblasts
# How it was run: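 Fibroblasts (human foreskin, primary) are treated with chemical, cultured 24 h, then assayed for I-TAC by ELISA. Overt toxicity is checked in parallel cultures by sulforhodamine B staining of total protein at the same time point.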
# [12] = read-out: Plasminogen activator inhibitor-1 (PAI1), SERPINE1 (gene 5054); assay: BSK_KF3CT_PAI1: BioMAP Diversity Plus: KF3CT Assay for Plasminogen activator inhibitor-1 (PAI1) Biomarker Activity (AID 2284252); conditions: primary human keratinocytes with fibroblasts
# How it was run: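 ELISA read-out of PAI-1 taken 24 h after chemical treatment of a human skin primary co-culture of keratinocytes and foreskin fibroblasts. Increases over DMSO-treated wells defined activity.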
# [13] = read-out: Monocyte Chemoattractant Protein-1 (MCP1), CCL2 (gene 6347); assay: BSK_IMphg_MCP1: BioMAP Diversity Plus: IMphg Assay for Monocyte Chemoattractant Protein-1 (MCP1) Biomarker Activity (AID 2284253); conditions: primary human endothelial cells with macrophages
# How it was run: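 Human venular endothelial cells co-cultured with macrophages; MCP-1 measured by ELISA 24 hours post-dose and fitted against DMSO. Cytotoxicity monitored by SRB total-protein staining in parallel cultures.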
# [14] = read-out: Interleukin-8 (IL8), CXCL8 (gene 3576); assay: BSK_KF3CT_IL8: BioMAP Diversity Plus: KF3CT Assay for Interleukin-8 (IL8) Biomarker Activity (AID 2284254); conditions: primary human keratinocytes with fibroblasts
# How it was run: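 ELISA detection of IL-8 from a human skin co-culture, keratinocytes with foreskin fibroblasts, at 24 h following chemical exposure, with gain of signal scored against DMSO controls.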
# [15] = read-out: Macrophage Inflammatory Protein-1 Alpha (MIP1a), CCL3 (gene 6348); assay: BSK_IMphg_MIP1a: BioMAP Diversity Plus: IMphg Assay for Macrophage Inflammatory Protein-1 Alpha (MIP1a) Biomarker Activity (AID 2284255); conditions: primary human endothelial cells with macrophages
# How it was run: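 Co-culture of human venular endothelial cells and macrophages exposed to compounds for 24 h; MIP-1a measured by ELISA relative to DMSO. Cytotoxicity assessed in parallel cultures by sulforhodamine B total-protein staining at 560 nm.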
# CD69, CD69 (gene 969) = assay: BSK_IMphg_CD69: BioMAP Diversity Plus: IMphg Assay for CD69 Biomarker Activity (AID 2284257); conditions: primary human endothelial cells with macrophages
# How it was run: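 Human venular endothelial cells co-cultured with macrophages; CD69 quantified by ELISA 24 h after compound addition. Activity fitted in the positive direction relative to DMSO baseline; cytotoxicity tracked in parallel cultures via SRB total-protein staining.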
# [16] = read-out: Eotaxin 3, CCL26 (gene 10344); assay: BSK_BF4T_Eotaxin3: BioMAP Diversity Plus: BF4T Assay for Eotaxin 3 Biomarker Activity (AID 2284258); conditions: primary human bronchial epithelial cells with fibroblasts
# How it was run: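 Co-culture of human bronchial epithelial cells and dermal fibroblasts, exposed to chemicals for 24 h versus DMSO. Eotaxin-3 quantified by ELISA; cytotoxicity checked in parallel cultures by sulforhodamine B total-protein staining.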
smiles,measurement,setting,value
CCC1(C)C(=O)N(Cl)C(=O)N1Cl (stereo not given),outcome,[1],inactive
same,outcome,[2],inactive
same,outcome,[3],inactive
same,outcome,[4],inactive
same,outcome,[5],inactive
same,outcome,[6],inactive
CC(C)[N+](C)(CCOC(=O)C1c2ccccc2Oc2ccccc21)C(C)C,outcome,[1],inactive
same,outcome,[2],inactive
same,outcome,[3],inactive
same,outcome,[4],inactive
same,outcome,[5],inactive
same,AC50,[6],0.0398 µM (active)
C=CC(=O)OCCCCCCOC(=O)C=C,AC50,[1],25.7 µM (active)
same,AC50,[7],9.47 µM (active)
same,AC50,[2],20 µM (active)
same,AC50,[3],9.78 µM (active)
same,AC50,[4],34.7 µM (active)
same,AC50,[5],3.31 µM (active)
same,AC50,[6],34.6 µM (active)
C=CC(=O)OCC(C)OCC(C)OCC(C)OC(=O)C=C (stereo not given),AC50,[1],30.9 µM (active)
same,AC50,[2],30.8 µM (active)
same,AC50,[3],9.17 µM (active)
same,AC50,[4],31.1 µM (active)
same,AC50,[5],23.5 µM (active)
same,AC50,[6],30.9 µM (active)
C[N+](C)(C)CCCNS(=O)(=O)C(F)(F)C(F)(F)C(F)(F)C(F)(F)C(F)(F)C(F)(F)C(F)(F)C(F)(F)F,AC50,[1],48.8 µM (active) and 50.1 µM (active)
same,AC50,[2],33.6 µM (active) and 31.3 µM (active)
same,AC50,[3],32.6 µM (active) and 21.5 µM (active)
same,AC50,[4],46.9 µM (active) and 47.2 µM (active)
same,AC50,[5],48.9 µM (active)
same,outcome,[5],inactive
same,outcome,[8],inactive
same,outcome,[9],inactive
same,outcome,[10],inactive
same,AC50,[11],47.1 µM (active) and 49.6 µM (active)
same,AC50,[12],46.1 µM (active)
same,outcome,[12],inactive
same,outcome,[13],inactive
same,outcome,[14],inactive
same,AC50,[15],50.5 µM (active) and 56.9 µM (active)
same,AC50,[6],21.9 µM (active)
same,outcome,[6],inactive
same,AC50,"CD69, CD69 (gene 969)",8.01 µM (active)
same,outcome,"CD69, CD69 (gene 969)",inactive
same,outcome,[16],inactive
COc1ccc(C(=O)/C(Br)=C\C(=O)O)cc1,AC50,[1],20 µM (active)
same,outcome,[1],inactive
same,AC50,[2],28 µM (active) and 30.3 µM (active)
same,AC50,[3],23.2 µM (active) and 20 µM (active)
same,outcome,[4],inactive
same,outcome,[5],inactive
same,outcome,[6],inactive
Oc1c(Cl)cc(Cl)c(Cl)c1Cl,AC50,[1],16.5 µM (active)
same,AC50,[2],29.7 µM (active)
same,outcome,[3],inactive
same,AC50,[4],20 µM (active)
same,outcome,[5],inactive
same,AC50,[6],28.3 µM (active)
CC(C)c1cccc(C(C)C)c1N,outcome,[1],inactive
same,outcome,[2],inactive
same,outcome,[3],inactive
same,outcome,[4],inactive
same,outcome,[5],inactive
same,outcome,[6],inactive
O=C(Cl)c1c(Cl)c(Cl)c(C(=O)Cl)c(Cl)c1Cl,outcome,[1],inactive
same,outcome,[7],inactive
same,outcome,[2],inactive
same,outcome,[3],inactive
same,outcome,[4],inactive
same,outcome,[5],inactive
same,outcome,[6],inactive
Clc1cc(Cl)c(Cl)c(Cl)c1Cl,outcome,[1],inactive
same,outcome,[2],inactive
same,outcome,[3],inactive
same,outcome,[4],inactive
same,outcome,[5],inactive
same,AC50,[6],31.9 µM (active)
CCCCCCCO,outcome,[1],inactive
same,outcome,[7],inactive
same,outcome,[2],inactive
same,outcome,[3],inactive
same,outcome,[4],inactive
same,outcome,[5],inactive
same,outcome,[6],inactive
O=C1CCCCCCCCCCCN1,outcome,[1],inactive
same,outcome,[2],inactive
same,outcome,[3],inactive
same,outcome,[4],inactive
same,outcome,[5],inactive
same,outcome,[6],inactive
